Drawing on the supplement of paper PMC6555819, this text covers PBM binding z-score for 40 sequences.

This assay concerns VDR:RXRa (NR concentration 270 nM, RXRa partner concentration 90 nM). The assay is described as follows: PBM binding z-score (relative to random genomic background probes); higher = stronger binding; sequences stand for … in GC…GCGATTGACAGCGTAGAATGAAGG
How it is done:
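Protein-binding microarray (Agilent 4x180K custom design, double-stranded 60-nt probes: 5' GC cap, 34-nt variable region, 24-nt constant primer region; full probe sequence given). Purified or IVT nuclear receptor:RXRα heterodimers (3:1 NR:RXRα, mostly 270:90 nM) or homodimers were incubated for 1 h in PBS with 2% milk and no ligand, then detected with Alexa488 antibodies. Fluorescence from o1-orientation probes (~5 replicates averaged) was converted to z-scores against 500 random hg19 background probes. Variable regions are seed direct-repeat (DR0–DR5) sites, all their single-nucleotide variants and half-site ablations.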
For the sequence TCTTGTAGTTCAACAGGAGGTTAAGAAAGATCGA, the PBM binding z-score amounted to 2.57.
ATCTCTAGGTAAGACTCGGTTCAGTGAAGAACGC: the PBM binding z-score was 1.05.
In the case of CAAACTAGGTCCAGGTCAAAGTCGGTTTGTGCCA it was 3.06; in that of GATACAGGGTCAAGGCCAGAGTCCGCGTATTGAT, 4.32; in that of GCGACTGGGGCAAAGCAAGTTACCATAAGGTTGG, -0.206.
In the case of GCGACTGGGGCATCAGCACGTTACCATAACTTAA it was -0.365; in that of TCTGGTAGATCAACAGGAGGTTAAGAAAGATCGA, 0.61.
In the case of CCTAGCAGGCCAGGATCACTCAAGCATTTCGCTT it was -0.583; in that of TCGAGTAGCTTAGTCGGGGCATTCAGCCAACATA, -0.32.
The sequence TCATATAGGTAAAAGGTGAAAGTCGGTGTGGTAA came in with a PBM binding z-score of 1.82.
To CGTCCAAGGTTAGCAGGTCAGTGAAAGCGACGTG belongs 1.
In the case of ACTATTCGTTGAGACGAGGGCAACCGATAGGTTG it was 0.454; in that of CATACAGGGTCAGCGAGGCCAGAGTAGGGACGGC, 5.93; in that of ATCGAAAGGACGAAGGTGAGTATACCCACCCGAA, -0.276.
To GGAACGTGGGCAAAGTTGATAGCATCTGTCGACG belongs -0.399.
The sequence ACAGACAGGTGATGAAGGTAACTCGGGCTATCAT registered a PBM binding z-score of 0.101.
In the case of TTACCAAGGTGAAAGATCGTTGATGCACGCCTTG, the PBM binding z-score worked out at 0.0935.
In the case of ACAGACAGGAGAGTGAAGGTAACTCAGCTGGACG it was -0.068; in that of CCTTTCGGGTCACTCCAGGTTATAGCATCGGAGT, 4.19; in that of ATATGTAGGTTATCGGGTCATTCAATTTGCGCAT, 3.87.
CTCGAAAGATCGGTTGAGGTGAGTATACGGATAA returned a PBM binding z-score of -0.152.
Turning to GCTTGTAGATCAAGGTTAAGCAAGACTAAGCTAA, the PBM binding z-score is 0.0624.
The sequence CGTCCAAGGTCAATGCTAGGTCAGTGTAAGCATT gave a PBM binding z-score of 4.85.
To TTACCAAGGTGGGCTGAGGTCGTTGATCCAACTC belongs 2.6; to GCTTGTAGATCAAGGTTAAGAGAGACTAAGCTAA, -0.00778.
To CGTCCAAGGTCAAAGTCAGTGAAAGAGACTCGAA belongs 3.77; to CGTCCAAGTTCAAGGTCAGTGAAAGAGACTCGAA, 3.88.
To AGAACGAGGACAATGAGTTGATAGCACGGGTGGC belongs 1.75; to ATCTCTAGGTAACCCAGTTCAGTGAATGCCGAAC, 2.74.
TCTTGTAGATCAAGCACGTTAAGAAAGCCTGAGT gave a PBM binding z-score of 0.187.
The sequence CCGACTGGGGTAAAGGTTACCATACTCAGTACGA yielded a PBM binding z-score of 1.18.
In the case of TAGCCTAGGTAATTCAGGGGCCAGTATAGAAAGC it was -0.417.
In the case of TCGAGTAGGTCAGGGGCATTCAGAATGGCGTCGA it was 1.55.
In the case of TCTGCTAGGTCGACGATGGTCAGCTAATCTGCTA it was -0.229.
For the sequence GCTGCTAGGTCAGGTTGGTCATCTAACGGGTACG, the PBM binding z-score was determined as 1.25.
In the case of CCGAATGGGGCAAAGGTTACCATACTCAGTACGA it was 1.77; in that of TCTCGGAGGACACGAAGGTAAGAGCTTTCCAGAG, -0.386; in that of CGTCCAAGGTCAGAGGGGTCAGTGAATGCCGAGT, 7.48.
In the case of CCTACTGGGCCAAAGGTCACTGATTCCAATGCTC it was 4.55; in that of CGTCAAAGTTCAACTAGGGTAACGTAAAGCACGC, 5.28.
